SMILES strings stand for the structures. Results filed as inconclusive are left out. Activity calls are given as the source filed them. Rule for the calls: active = hit-call score of the fitted dose curve at least 0.9, where 1 is the maximum; inconclusive = response in the unintended direction; inactive = score below 0.9.

Sequence of Estrogen-related receptor gamma (Homo sapiens) (P62508 whole entry, looked up): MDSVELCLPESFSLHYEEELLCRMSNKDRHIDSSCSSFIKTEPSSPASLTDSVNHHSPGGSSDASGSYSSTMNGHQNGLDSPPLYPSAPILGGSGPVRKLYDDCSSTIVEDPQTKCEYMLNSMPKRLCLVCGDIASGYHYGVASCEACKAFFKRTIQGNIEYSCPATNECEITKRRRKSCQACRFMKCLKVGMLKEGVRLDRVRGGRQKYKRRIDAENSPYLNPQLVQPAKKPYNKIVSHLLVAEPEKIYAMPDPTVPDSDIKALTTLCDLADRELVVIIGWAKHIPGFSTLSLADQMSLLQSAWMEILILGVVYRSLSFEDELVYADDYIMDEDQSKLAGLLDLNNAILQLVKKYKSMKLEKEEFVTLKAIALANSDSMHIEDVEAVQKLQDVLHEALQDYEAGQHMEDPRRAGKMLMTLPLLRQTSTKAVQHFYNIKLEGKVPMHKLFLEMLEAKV

The test concerns the target Estrogen-related receptor gamma (Homo sapiens) (UniProt P62508). Briefly: ATG_ERRg_TRANS: Attagene TRANS-FACTORIAL HepG2 Assay for human Estrogen-Related Receptor gamma (ERRg) (AID 2282977).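 Note: hits increase reporter signal over DMSO so potencies reflect activators.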 Conditions: HepG2 Attagene TRANS reporter, ERRg transactivation. The procedure: ATG_TRANS is a cell-based, multiplexed-readout assay that uses HepG2, a human liver cell line, with measurements taken at 24 hours after chemical dosing in a 24-well plate.ATG_ERRg_TRANS is one of 30 assay component(s) measured or calculated from the ATG_TRANS assay. It is designed to make measurements of mRNA induction, a form of inducible reporter, as detected with fluorescence intensity signals by Reverse transcription polymerase chain reaction (RT-PCR) and Capillary electrophoresis technology.Data from the assay component ATG_ERRg_TRANS was analyzed into 1 assay endpoint. This assay endpoint, ATG_ERRg_TRANS, was analyzed in the positive analysis fitting direction relative to DMSO as the negative control and baseline of activity. Using a type of inducible reporter, measures of mRNA for gain-of-signal activity can be used to understand the reporter gene at the transcription factor-level as they relate to the gene ESRRG. Furthermore, this assay endpoint can be referred to as a primary readout, because this assay has produced multiple assay endpoints where this one serves a reporter gene function. To generalize the intended target to other relatable targets, this assay endpoint is annotated to the nuclear receptor intended target family, where the subfamily is steroidal.
Human liver HepG2 cells are transiently transfected with multiple reporter transcription units (MRTUs) in 6-well plates using FuGene 6 reagent (Roche; 3 ml FuGene/1 mg DNA). The MRTU constructs are regulated by a cis-regulating element (promoter). […] A major difference between the CIS and TRANS system is that in CIS activities of endogenous TFs are measured, whereas the TRANS assay evaluates changes in activities of exogenous, chimeric NR-Gal4 proteins. […] At the end of 24 hour incubation, total RNA was isolated using TriZol reagent (Invitrogen). The isolated RNA is then reverse-transcribed using oligo(dT) primer and Mo-MLV reverse transcriptase (Invitrogen) with DNAse I (Ambion) treatment for 30 min. The one-tenth of the produced cDNA was amplified by PCR using Taq DNA polymerase (Invitrogen) and two reporter sequence-specific primers. The PCR products were fluorescently labeled by primer extension with 6-arboxyfluorescein (6-FAM) 5'-labeled reporter sequence-specific primer (2 min at 95 C, 20 s at 68 C and 10 min at 72 C) and these products were digested with 5U of HpaI (New England Biolabs) for 2h at 37 C. The fragments were purified using Qiaquick PCR columns (Qiagen), analyzed on an ABI 3130xL genetic analyzer (Applied Biosystems) with peak positions identified by using a set of X-rhodamine (ROX)-labeled MapMarker1000 molecular weight standards (BioVentures). The raw capillary electrophoresis data was processed using Attagraph software (Attagene).
Take `CCOC(=O)C(C)OC(=O)c1cc(Oc2ccc(C(F)(F)F)cc2Cl)ccc1[N+](=O)[O-]` (configuration not stated): the call was inactive.

As for `Nc1c(Cl)c(F)nc(OCC(=O)O)c1Cl`, the call was inactive.

For `N#Cc1c(Cl)cccc1Cl`, the compound was classed as inactive.

Consider `CC(C)N1C(=O)N(c2ccccc2)CSC1=NC(C)(C)C`, for which the outcome was inactive.

Consider `CCCCC(C#N)(Cn1cncn1)c1ccc(Cl)cc1` (configuration not stated), for which the compound was called inactive.

With `CN=C=S`, the compound was called inactive.

As to `COP(=S)(OC)Oc1ccc([N+](=O)[O-])c(C)c1`, the compound was called inactive.

In the case of `CCOc1nc(C(Cl)(Cl)Cl)ns1`, the result was inactive.

In the case of `CC(C)Oc1cccc(NC(=O)c2ccccc2C(F)(F)F)c1`, the call was inactive.

Regarding `COP(=S)(OC)SCn1nnc2ccccc2c1=O`, the compound was classed as inactive.

As to `CC(C)N1C(=O)c2ccccc2NS1(=O)=O`, the compound was classed as inactive.

With `CC1(C)C(C(=O)OC(C#N)c2cccc(Oc3ccccc3)c2)C1(C)C` (configuration not stated), the compound was called inactive.

Regarding `CCCCOCN(C(=O)CCl)c1c(CC)cccc1CC`, the call was inactive.

For the compound `CS(=O)(=O)c1cc(C(F)(F)F)ccc1C(=O)c1cnoc1C1CC1`, the compound was called inactive.

Take `CC(C)NC(=O)N1CC(=O)N(c2cc(Cl)cc(Cl)c2)C1=O`: the result was inactive.

Take `C=CCOC(=O)C(C)(C)OC(=O)c1cc(-n2c(=O)cc(C(F)(F)F)n(C)c2=O)ccc1Cl`: the result was inactive.

Regarding `COP(=O)(OC)O/C(C)=C/C(=O)N(C)C`, the result was inactive.

With `COc1ccc(-c2ccccc2)cc1NNC(=O)OC(C)C`, the result was inactive.

Turning to `COC(=O)NS(=O)(=O)c1ccc(N)cc1`, the compound was classed as inactive.

For the compound `COC(=O)c1c(C(F)F)nc(C(F)(F)F)c(C2=NCCS2)c1CC(C)C`, the call was inactive.

On to `COc1cc(OC)nc(NC(=O)NS(=O)(=O)c2ncccc2OCC(F)(F)F)n1`, for which the result was inactive.

Consider `N#Cc1c[nH]cc1-c1cccc2c1OC(F)(F)O2`, for which the outcome was inactive.

For `O=C1C2CC=CCC2C(=O)N1SC(Cl)(Cl)Cl` (configuration not stated), the compound was classed as inactive.

As to `COC(=O)N(C(=O)N1CO[C@@]2(C(=O)OC)Cc3cc(Cl)ccc3C2=N1)c1ccc(OC(F)(F)F)cc1`, the result was inactive.

Regarding `CCNC(=O)NC(=O)C(C#N)=NOC`, the compound was classed as inactive.

For the compound `COCC(=O)N(c1c(C)cccc1C)C(C)C(=O)OC` (configuration not stated), the compound was called inactive.

Consider `CCCCC(O)(Cn1cncn1)c1ccc(Cl)cc1Cl` (configuration not stated), for which the compound was called inactive.

Take `CCC(C)n1c(=O)[nH]c(C)c(Br)c1=O` (configuration not stated): the call was inactive.

Take `O=C(Nc1ccccc1-c1ccc(Cl)cc1)c1cccnc1Cl`: the compound was classed as inactive.

On to `Cc1cc(C)nc(Nc2ccccc2)n1`, for which the result was inactive.

Consider `CCOc1cc(C(C)(C)C)ccc1C1COC(c2c(F)cccc2F)=N1` (configuration not stated), for which the result was inactive.

`N#CN=C1SCCN1Cc1ccc(Cl)nc1`: the result was inactive.

For the origin of these results see PubChem BioAssay (EPA / NIEHS).
